# Assay outcomes: PubChem BioAssay, several laboratories
# BJeLR lethal = BJeLR cell viability loss. BJeLR (HRASV12) viability, CellTiter-Glo ATP luminescence, 48 h. inhibition, % (no concentration beside the values). 300,000 compounds, 0.17% hits. AID 1554; in the data active = inhibition above about 50%
# SSB-PriA inh = inhibitors of Klebsiella pneumoniae PriA binding to SSB C-terminal tail; AlphaScreen SSBct-PriA binding, biotinylated peptide; inhibition, % at 33 µM; 430,000 compounds, 0.6% hits; AID 1272365; in the data active = inhibition mostly above about 37%, no sharp cut-off; inactive = mostly below about 20%;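 also: plate controls were negative control peptide for no effect and reference peptide for full effect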
# RecA splice inh = Mtb RecA intein splicing inhibition. P9WHJ3. cell-free RecA intein splicing, fluorescence. 290,000 compounds, 0.75% hits. AID 2221. inhibition, % (concentration not given with the values); in the data active = inhibition above about 30%;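 also: 0% = vehicle wells and 100% = reference inhibitor control wells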
# Target sequence (P9WHJ3 whole entry, looked up, canonical isoform): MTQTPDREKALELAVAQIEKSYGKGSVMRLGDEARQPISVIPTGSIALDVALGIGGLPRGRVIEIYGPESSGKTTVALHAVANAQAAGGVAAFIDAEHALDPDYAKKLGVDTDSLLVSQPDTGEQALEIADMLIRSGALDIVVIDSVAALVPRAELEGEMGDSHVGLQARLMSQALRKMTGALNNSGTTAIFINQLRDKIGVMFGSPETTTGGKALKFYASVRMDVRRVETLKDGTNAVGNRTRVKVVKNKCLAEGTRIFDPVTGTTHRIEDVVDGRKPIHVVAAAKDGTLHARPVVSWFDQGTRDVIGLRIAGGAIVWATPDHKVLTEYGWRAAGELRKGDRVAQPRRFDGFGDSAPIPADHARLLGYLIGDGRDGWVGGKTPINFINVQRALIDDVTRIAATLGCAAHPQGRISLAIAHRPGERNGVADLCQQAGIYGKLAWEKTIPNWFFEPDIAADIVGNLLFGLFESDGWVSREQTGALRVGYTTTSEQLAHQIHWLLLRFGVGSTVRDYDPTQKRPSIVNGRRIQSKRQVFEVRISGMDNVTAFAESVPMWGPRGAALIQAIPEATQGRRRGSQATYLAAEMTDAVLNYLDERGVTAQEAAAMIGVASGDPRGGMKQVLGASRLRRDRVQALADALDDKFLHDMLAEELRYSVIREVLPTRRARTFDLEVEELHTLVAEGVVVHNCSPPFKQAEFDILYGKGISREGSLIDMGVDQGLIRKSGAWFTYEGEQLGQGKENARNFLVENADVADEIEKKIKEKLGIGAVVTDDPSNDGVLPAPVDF
# PrPC TRFRET = reduces human prion protein on the cell surface. P04156. cell surface PrPC, TR-FRET read-out. inhibition, % at 13.8 µM. 370,000 compounds, 0.43% hits. AID 720596; in the data active = inhibition above about 24%; also: 0% = median of the test wells and 100% = reference compound wells
# PfHsp40 yeast = restores yeast growth despite PfHsp40 toxicity; 340,000 compounds, 0.68% hits; growth rescue, % at 12.5 µM; S. cerevisiae expressing PfHsp40, growth rescue, ATP luminescence; in the data active = growth rescue above about 28%, passing the limit was not always enough;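 also: yeast W303a lacking pdr1 and pdr3 grown in galactose medium; growth measured after three days at 30 °C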
# PrP UTR inh = suppresses PrP 5' UTR mRNA reporter expression | cell-based PrP 5' UTR mRNA reporter, plate reader | inhibition, % (no concentration beside the values) | 340,000 compounds, 0.35% hits; in the data active = inhibition above about 52%; also: 0 = median of the neutral control wells
# * marks the source's active call; other numbers are inactive results; ? = inconclusive; nt = not tested or not shown; ! = not confirmed by another sample. The list is not random: actives were taken first. Their share in the collection is about 1.9%.
SMILES,BJeLR lethal,SSB-PriA inh,RecA splice inh,PrPC TRFRET,PfHsp40 yeast,PrP UTR inh
CC(=O)ON=C(c1nonc1N)N(C)C,nt,-23.2,nt,nt,nt,nt
Cc1cc(SCC(=O)NCCN2C(=O)CSC2=O)nc2c(C)cccc12,-0.2,9.7,-0.8,9.9,36.9*,-16.2
CCC(C)Sc1cccc(-c2nc3ccccn3c2NCc2ccccc2)c1 (stereo not drawn),nt,9.2,nt,5.3,219.3*,8.5
O=C(c1ccc2c(c1)OCO2)N(Cc1cccs1)C1(C(=O)NC2CCCCC2)CCCCC1,-2.8,8.1,19.2,-5.0,67.5*,-25.4
CCOC(=O)c1sc(N(C)C)nc1-c1ccccc1,8.2,-13.2,-4.3,-5.8,0.1,1.8
CCC(=O)c1ccc(OCC(O)CNCCc2ccc(Cl)cc2)cc1 (stereo not drawn),9.1,40.0*,0.9,-8.3,nt,-19.0
O=C(O)c1ccc(C=NN=C2c3ccccc3-c3ccccc32)cc1,nt,-2.6,nt,-4.8,-0.6,-17.7
O=C(O)c1ccccc1NS(=O)(=O)c1cccc(C(F)(F)F)c1,2.6,-11.0,nt,2.5,-1.0,-12.6
CC(C)c1cc(=O)[nH]c(-n2nc(-c3cccs3)cc2NC(=O)c2cc3ccccc3o2)n1,nt,-17.0,nt,nt,nt,nt
NCCc1nc(-c2ccccn2)n[nH]1,nt,93.3*,nt,nt,nt,nt
CCCCC(=O)NNC(=S)NC(=O)c1ccc(C)cc1,1.7,3.3,-2.0,-7.0,95.4*,-19.1
O=C(NCc1ccccn1)C(=O)NCC1OCCN1S(=O)(=O)c1ccc([N+](=O)[O-])cc1 (stereo not drawn),-3.9,0.7,0.0,-32.1,106.8*,-0.1
CCC(CO)Oc1cc(NCc2cc(C)cc(C)c2)c2ncn(C(C)C)c2c1 (stereo not drawn),nt,55.3*,nt,0.8,1.1,9.8
CCOC(=O)c1nn(-c2ccc(OC)cc2)c(=O)c2c(N)scc12,0.0,8.1,46.9*,-29.8,-0.5,-34.7
O=[N+]([O-])c1cc(Cl)ccc1NCCc1ccccn1,-9.2,54.6*,4.2,-15.5,-0.4,-22.2
COc1cccc(C=NNc2nc3ccccc3[nH]2)c1O,nt,4.4,nt,nt,nt,nt
N#CC(C#N)=Cc1cn(-c2ccccc2)nc1-c1ccc(-c2ccccc2)cc1,nt,-3.0,nt,nt,nt,nt
CCOc1ccc([N+](=O)[O-])c(N)c1,2.6,-2.1,3.1,-15.0,0.3,-2.7
O=C(NCCn1ccc(-c2ccncc2)n1)C1(c2ccccc2)CCOCC1,nt,-10.0,nt,nt,nt,nt
COc1cc(C(=O)NCC(=O)N/N=C/c2cccc(OC(=O)c3ccco3)c2)cc(OC)c1OC,-4.3,nt,38.7*,-2.9,0.9,-29.9
CC(=O)Nc1cccc(NC(=O)CSc2ncc(-c3ccc(Cl)cc3)n2Cc2ccco2)c1,4.5,-22.8,nt,7.2,-0.6,-16.9
CCOC(=O)[C@@H]1[C@H]2COc3cc(OC)ccc3[C@@H]2N2C(=O)N(c3cccc(C)c3)C(=O)[C@]12C,nt,-2.0,nt,-5.7,64.7*,-6.5
COc1ccc2c(Cl)c(C(=O)NN)sc2c1,-3.1,3.9,-1.0,9.0,0.4,-10.2
CCC(=O)Nc1nnc(SCc2cc(=O)c(OC(=O)c3ccccc3F)co2)s1,nt,-6.0,nt,nt,nt,nt
NS(=O)c1cccc2cccnc12 (stereo not drawn),nt,25.4,nt,nt,nt,nt
SMILES,BJeLR lethal,SSB-PriA inh,RecA splice inh,PrPC TRFRET,PfHsp40 yeast,PrP UTR inh
O=C(NN=Cc1c(O)n(C2CC2)c(=S)[nH]c1=O)c1ccccc1Cl,nt,8.8,nt,nt,nt,nt
O=S(c1ccccc1O)S(=O)c1ccccc1O (stereo not drawn),nt,4.3,nt,3.6,144.0*,-20.9
CC(C)(C)c1cc[n+](C2=C([O-])c3ccccc3C(=O)C2=NS(=O)(=O)c2cccs2)cc1,nt,6.3,nt,nt,nt,nt
CC(C)(C)OC(=O)NCCCCCNC(=O)c1[nH]cnc1C(=O)N[C@@H](CCCCNC(=O)OC(C)(C)C)C(=O)OC(C)(C)C,-1.0,-2.8,-2.7,nt,?,-6.3
Cc1cc(C)cc(NC2=C(N)C(=O)c3ccccc3C2=O)c1,-5.7,54.5*,5.3,nt,3.7,-64.9
Cc1csc(NC(=O)CSc2ccc(-c3ccccn3)nn2)n1,-4.4,63.2*,2.2,1.8,?,-23.3
COc1cccc(-n2c(SCc3ccccn3)nc3c(c2=O)SCC3)c1,-6.0,8.6,-0.1,-0.1,62.5*,-13.6
COc1cccc(-n2c(SCc3cccnc3)nc3c(c2=O)SCC3)c1,nt,2.0,nt,nt,nt,nt
COc1ccc(N(C(C)C(=O)N2CCC(Cc3ccccc3)CC2)S(C)(=O)=O)cc1 (stereo not drawn),10.6,54.9*,8.0,14.0,-0.7,-15.5
O=C(Nc1nc(-c2ccccc2)c(-c2ccccc2)o1)c1ccc(F)cc1,-6.8,-12.1,8.4,1.4,417.9*,10.7
O=C(O)c1ccc(NC2=C(N3CCOCC3)C(=O)c3ccccc3C2=O)cc1,9.1,-6.7,4.2,-6.9,-0.7,0.3
COc1ccc(C)cc1NC(=O)C(=O)NCC1CCN(Cc2ccccc2)CC1,nt,-12.0,nt,nt,nt,nt
CCc1ccc(S(=O)(=O)Nc2ccc3nc(C)n(-c4ccc(OC)cc4)c(=O)c3c2)s1,nt,-16.0,nt,nt,nt,nt
COC(=O)c1ccc(C(=O)NCCc2cc(C)no2)cc1,nt,-5.0,nt,nt,nt,nt
CCOC(=O)c1sc(N)nc1-c1ccccc1,1.0,15.0,1.1,-6.5,94.4*,-5.4
O=C(CSc1cnc2ccccc2n1)N1CCN(c2ccc(F)cc2)CC1,nt,3.0,nt,nt,nt,nt
CCOc1cccc2sc(NNC(=O)c3ccc(F)cc3)nc12,nt,11.0,nt,nt,nt,nt
CCOc1ccc(CC(=O)NCC2(CO)CC2)cc1,nt,-3.0,nt,nt,nt,nt
COc1ccc(CCn2c(C3CCCCC3)nc3c(c(=O)c4ccccc4n3C)c2=O)cc1OC,-10.6,-3.2,-1.7,8.2,103.9*,-13.8
CCOc1cc(/C=C\[N+](=O)[O-])ccc1OCC(=O)N1CCOCC1,9.2,-2.4,0.0,1.9,34.9*,-3.0
COc1ccc(CCn2c(C)ccc2C)cc1OC,-7.2,nt,-2.6,nt,nt,nt
C#CCOCCOCCOCCNc1nc(N2CCN(C(=O)C(Cc3cc4ccccc4[nH]3)n3cc(C(N)C(C)CC)nn3)CC2)nc(N2CCN(C(=O)C(Cc3cc4ccccc4[nH]3)n3cc(C(N)C(C)CC)nn3)CC2)n1 (stereo not drawn),-0.7,43.3*,8.3,nt,0.5,-15.6
COc1ccc(C)cc1NC(=O)C(=O)NCC(c1ccc2c(c1)CCN2C)N(C)C (stereo not drawn),nt,53.0*,nt,nt,nt,nt
O=C(N/C(=C\c1ccc([N+](=O)[O-])cc1)C(=O)N1CCCCC1)c1ccccc1,9.6,-4.9,2.0,-11.3,3.3,-10.0
Cc1cc(Cl)n2c(nc3ccccc32)c1C#N,61.2*,9.5,5.1,-5.9,2.3,24.5
CCOc1ccc(C(NC(=O)CC)c2c(O)ccc3ccccc23)cc1 (stereo not drawn),2.1,-3.5,0.9,1.0,2.7,-21.7
CC1C(=O)NCCN1C(=O)c1cccs1 (stereo not drawn),nt,0.0,nt,nt,nt,nt
N#CC1=C2N=C(N)c3ccccc3N2C2=C(C(=O)CCC2)C1c1ccc(F)cc1 (stereo not drawn),1.2,2.6,2.1,-8.8,-0.1,nt
Cn1cc(-c2cccs2)nc1CCNC(=O)c1nc2ccccc2s1,nt,-3.0,nt,nt,nt,nt
Cc1ccc(-c2csc3ncnc(Oc4cccc(C(F)(F)F)c4)c23)cc1,nt,0.0,nt,nt,nt,nt
